High-throughput results from PubChem.
An excerpt weighted towards active compounds, which were near 2.9% of everything screened.
D3 antag = qHTS of D3 Dopamine Receptor Antagonist: qHTS; AID 652054, 2013; D3R cells, DiscoveRx beta-arrestin luminescence, antagonist mode; hits give low values; 2.5% of 360,000 active; max response, negative = inhibition, %; in the data active = max response below about -50%; inconclusive = no clear call, values can overlap the other calls; note: % is set by controls: 0 for no effect and ±100 for the full control effect
Target sequence (P35462 whole entry, looked up): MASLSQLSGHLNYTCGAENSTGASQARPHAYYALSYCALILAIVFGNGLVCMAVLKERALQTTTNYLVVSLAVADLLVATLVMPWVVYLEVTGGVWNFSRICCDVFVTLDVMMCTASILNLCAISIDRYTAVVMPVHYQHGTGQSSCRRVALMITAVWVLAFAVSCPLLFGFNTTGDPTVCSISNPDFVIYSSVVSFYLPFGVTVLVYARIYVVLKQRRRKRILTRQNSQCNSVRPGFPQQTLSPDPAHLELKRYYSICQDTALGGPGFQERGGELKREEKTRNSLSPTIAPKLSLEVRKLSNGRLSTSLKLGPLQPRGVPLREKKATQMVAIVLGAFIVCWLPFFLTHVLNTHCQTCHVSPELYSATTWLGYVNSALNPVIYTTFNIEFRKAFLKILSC
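Cells plated overnight at 1500 cells/well, then exposed to library compounds with dopamine controls for 90 minutes at 37 degrees C. DiscoveRx reagent added for 30–60 minutes at room temperature; luminescence read, quantitative HTS format.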
TRPML1 blocker = qHTS for Inhibitors of the Human Mucolipin Transient Receptor Potential 1 (TRPML1). AID 624415, 2012. Mucolipin-1 (Homo sapiens), Q9GZU1. 0.02% of 390,000 active. TRPML1-inducible cells, Ca2+ dye fluorescence, FDSS; hits give low values; inhibition of EC80 agonist-evoked calcium signal. activity change, negative = inhibition, % (no concentration beside the values); in the data active = activity change below about -50%; inconclusive = between about -30% and that limit;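 note: stimulus is agonist 54-4 at its EC80 concentration; % is set by controls: 0 for no effect and ±100 for the full control effect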
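TRPML1-DL cells, Tet-induced overnight (~16 h, 37 °C) at 1,500 cells/well, were loaded with Ca8 no-wash dye plus quencher for 45-90 min at room temperature. Compounds were pinned during FDSS kinetic reading; agonist 54-4 at EC80 (4 uM final) then added.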
TRPML1 agonist = qHTS for Agonists of the Human Mucolipin Transient Receptor Potential 1 (TRPML1). TRPML1-expressing cells, Ca2+ dye fluorescence, FDSS. 0.12% of 410,000 active. activation, % (test concentration not listed); in the data active = activation above about 50%; inconclusive = mostly about 30% to 49%; note: 0% is about no effect
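Tet-induced TRPML1-DL cells, 1,500 per well, cultured overnight, were loaded with a no-wash Ca2+ dye for 45–90 min. Calcium fluorescence was recorded on the FDSS for 110 s after compound addition, before the EC80 agonist (4 uM 54-4) was added.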
D3 ag = qHTS of D3 Dopamine Receptor Agonist: qHTS; 0.58% of 410,000 active; max activation, %; D3R DiscoveRx beta-arrestin cells, luminescence, 90 min; D(3) dopamine receptor (Homo sapiens), P35462; in the data active = max activation above about 30%; note: 0% is about no effect
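Agonist mode: compounds and dopamine controls were applied to plated cells for 90 min at 37 degrees C after an overnight attachment at 1500 cells/well. Luminescent read-out followed 30 - 60 minutes at room temperature with DiscoveRx detection reagent.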
The depositor's hits bear a star; ? = inconclusive; . = no result shown; ! = not active in a repeat.

SMILES	D3 antag	TRPML1 blocker	TRPML1 agonist	D3 ag
COc1cccc2c1C(=O)c1c(O)c3c(c(O)c1C2=O)C[C@@](O)(C(=O)CO)C[C@@H]3O[C@H]1C[C@H](N)[C@@H](O)[C@H](C)O1	0.0	11.7	9.5	-63.8
COc1ccc(NC(=O)c2ccccc2OCC(=O)Nc2ccc(Br)cc2)cc1	.	.	-0.1	.
O=C(NC(c1ccccc1)c1ccsc1)C1CCN(CCOc2ccc(Cl)cc2Cl)CC1 (configuration not stated)	55.6	.	0.2	51.9*
N#CC(c1ccccc1)(c1ncc(C(F)(F)F)cc1Cl)N1CCOCC1 (configuration not stated)	12.7	1.8	0.7	2.1
Cc1cc(C(=O)Cn2ncc(Cl)c(Cl)c2=O)c(C)n1CC(F)(F)F	-58.8*	-10.9	0.8	-8.7
CC(=O)c1ccc(NC(=O)CN2CCN(CC(=O)Nc3ccc(C(C)=O)cc3)CC2)cc1	9.2	5.0	0.4	3.9
CCN(CC)C(=O)c1[nH]cnc1C(=O)NCc1ccccc1	-54.0*	-11.1	0.0	-2.8
CSc1ccc(CN2CCC(C)(Oc3ccc(F)cc3)C2)cc1 (configuration not stated)	-112.5*	.	-0.9	-10.6
CCc1nn(CC(=O)N2CCN(c3ccc(OC)cc3)CC2)c(=O)c2cc3occc3n12	7.8	-11.2	-1.2	34.0*
C[N+]1(CC(=O)c2ccc(I)cc2)CCCc2ccccc21 (configuration not stated)	.	.	-0.6	.
CCC(C)NCCCCOc1ccc(C)cc1[N+](=O)[O-] (configuration not stated)	-92.6*	-19.9	0.6	-29.6
COc1ccc(N=c2ssnc2Cl)cc1	-55.2*	-14.7	-0.2	-6.0
CC1=C(/C=C/C(C)=C/C=C/C(C)=C\C(=O)O)C(C)(C)CCC1	10.7	19.8	0.5	0.2
COc1ccc(-c2nnc(SCC(=O)N(C)Cc3ccccc3)o2)cc1OC	.	-3.6	-0.7	3.9
COc1ccccc1N1CCN(C(=O)Cn2c(=O)nc(-c3ccccc3)c3ccccc32)CC1	.	-16.0	1.6	18.6
Cc1ccccc1OCCN1CCCC1	?	-1.6	0.2	-13.3
C(=C\c1nccc2ccccc12)/c1ccc(N2CCOCC2)cc1	.	.	4.0	.
FC(F)(F)c1ccc(Cl)c(NC(=S)N/N=C/c2ccccc2Cl)c1	-65.9*	31.7	0.9	-0.7
Cc1ccccc1NC(=O)CSC(N)=O	-11.1	-6.2	0.7	-3.7
CC(C)(C)c1ccc(O)c(N=Cc2cccc([N+](=O)[O-])c2)c1	.	.	-0.4	.
O=C(Nc1ccccc1N1CCCC1)C1CCN(C(=O)c2ccc(Cl)cc2)CC1	15.4	-1.9	-0.4	-1.0
Cc1cc(C(F)F)n2ncc(C(=O)NC3CCCCCC3)c2n1	-52.4*	21.6	1.1	-4.4
Cc1csc(NCC(=O)c2c(C)[nH]c3ccccc23)n1	.	.	-0.6	.
N#CC(C#N)=C1C=CC=CN1/C(=C\c1ccco1)C(=O)c1ccc(Br)cc1	-98.8*	-6.8	1.4	-11.1
COc1ccccc1N1CCN(CC(=O)NCc2ccc(Cl)cc2)CC1	-69.7*	-18.6	-0.9	-6.9
SMILES	D3 antag	TRPML1 blocker	TRPML1 agonist	D3 ag
CC1=C(C(=O)Nc2ccccc2)C(c2cccnc2)n2nc(SCc3ccccc3Cl)nc2N1 (configuration not stated)	.	-0.8	-0.2	-11.7
CN1CCN(C2=C(Cl)C(=O)N(c3ccc(Cl)cc3)C2=O)CC1	-82.6*	-3.5	0.3	4.7
O=C(NC(c1cccnc1)c1ccc2c(c1)OCO2)C1CCN(CCOc2ccc(Cl)cc2Cl)CC1 (configuration not stated)	-68.8*	.	1.6	-13.8
Cc1c(NS(C)(=O)=O)cccc1-c1nc2cccnc2s1	-50.7*	-8.1	0.0	1.0
C[C@@H](NC(=O)c1nc[nH]c1C(=O)OCc1ccccc1)c1ccccc1	12.7	-9.3	0.8	-12.8
CCOC(=O)N1CCC(NCCNC(=O)c2ccc(F)c(F)c2)CC1	-99.3*	-0.4	-0.8	-70.0
N#Cc1ccccc1Cn1cc(/C=N/Nc2ccc([N+](=O)[O-])cn2)c2ccccc21	-52.4*	3.7	4.6	-9.6
O=C(NC(=S)NNC(=O)c1ccccc1O)c1cccc([N+](=O)[O-])c1	8.4	10.4	-0.1	43.1*
CCN(CC)c1ccc2cc(-c3nc(-c4ccc(OC)cc4)cs3)c(=O)oc2c1	102.1	-26.0	118.4*	33.0*
COc1ccc(OCCCCn2c(C3CC(=O)N(c4cccc(Cl)c4)C3)nc3ccccc32)cc1 (configuration not stated)	.	5.7	2.2	-11.8
C=C1C(=O)O[C@@H]2[C@H]1[C@@H](OC(=O)/C(C)=C/C)C/C(C)=C\C(=O)/C=C(\C)[C@@H]2O	-52.4*	-10.8	0.1	-35.3
CNCCCC1Sc2ccccc2Oc2ccccc21 (configuration not stated)	-73.7*	22.1	-0.6	2.1
Cc1ccc(S(=O)(=O)N2[C@@H](c3ccc(Cl)cc3)C(C(=O)O)=CC[C@H]2c2ccc(C(C)C)cc2)cc1	-22.2	-16.7	-0.1	-46.8
Cc1ccc2c(=O)c(CN3CCCCCC3)c(C)[nH]c2c1C	-17.0	-7.7	-1.2	-7.5
CC(C)OCCCNC(=O)c1ccc(Br)cc1	20.9	7.0	0.0	1.8
CC(C)NCCCOc1ccc(Cl)cc1Br	-73.0*	13.7	1.0	3.0
COc1ccc(C[C@H]2CN3C(=NC[C@@H]3Cc3ccccc3)N2CCNC(=O)c2ccc(C)c(Br)c2)cc1	-99.7*	-0.5	-0.5	-50.9
O=C(NC(c1ccc2c(c1)OCO2)c1ccccn1)C1CCN(CCOc2ccccc2)CC1 (configuration not stated)	-71.6*	.	-0.4	7.5
CCN1CCc2nc(N)oc2CC1	-15.9	0.4	-0.1	41.2*!
CCC(=O)N1CCN=C1SCc1ccccc1Cl	8.7	-5.6	-0.4	-0.2
O=C(CN1C(=O)CCSc2ccc(S(=O)(=O)N3CCCC3)cc21)Nc1cccc(F)c1	.	4.3	-0.8	-8.2
Cc1nc2ccccc2n1CCc1nc2c3ccccc3nc(SCc3ccccc3F)n2n1	.	-3.9	2.2	3.3
C=C[C@]1(C)C=C2C(=O)[C@@]3(O)OC(=O)[C@@]4(CCCC(C)(C)[C@H]34)[C@@]2(O)CC1	-58.1*	-9.7	1.2	-8.9
CCc1cccc(CC)c1NC(=O)C(Cc1ccccc1)NS(=O)(=O)c1cccc2nsnc12 (configuration not stated)	.	2.6	1.1	-7.8
COc1cccc(-c2cn3c(n2)sc2cc(C(=O)NCc4ccccc4F)ccc23)c1	.	-16.0	-0.2	4.2
SMILES	D3 antag	TRPML1 blocker	TRPML1 agonist	D3 ag
CCOC(=O)c1oc2ccc(CNCCO)c(Cl)c2c1C	-53.9*	14.0	0.3	-16.9
OCCC1CN(CCCc2ccccc2)CCN1Cc1ccccc1 (configuration not stated)	-82.0*	-6.6	0.5	-21.3
O=C1Cc2ccccc2C1=C1C=c2ccccc2=C1	.	.	0.2	.
CCN1CCSc2ccc(C(=O)NCc3ccc(OC(C)C)cc3)cc21	-76.9*	0.7	0.1	-13.3
O=C(NC1CCCC1)C(c1ccc(Cl)cc1)N1CCN(C2CCCCC2)CC1 (configuration not stated)	-5.5	.	.	-17.2
CCC(C)NC(=O)CC(NS(=O)(=O)c1ccc(Cl)cc1)c1ccco1 (configuration not stated)	-52.9*	-4.0	0.2	0.5
Cc1ccc(S(=O)(=O)Nc2ccc(N3CCN(C)CC3)nc2)cc1	-58.6*	-11.9	0.1	-16.4
